The source of these data is PubChem BioAssay AID588811 (Broad Institute, 2011).

Measured potencies and affinities stand elsewhere. Unmarked numbers belong to inactive results. Active and inactive are the calls of the source.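 The calls were made as follows: active = compounds lowering signal whose fitted half-maximal concentration is at most twice the top tested dose; inconclusive = flat curve with 30 to 70% inhibition, or poor fit; inactive = the rest.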

The target in the test is Dual specificity protein kinase CLK1 (Homo sapiens) (UniProt P49759). Kind of test: CLK1 kinase inhibitors, off-target check, dose response, selectivity assay for Dyrk1A inhibitor project, biochemical, cherry-picked samples (AID 588811). Conditions: recombinant CLK1, ADP-Glo luminescence, 2 h; series mostly up to 12 µM.
Chain of Dual specificity protein kinase CLK1 (Homo sapiens) (P49759 whole entry, looked up): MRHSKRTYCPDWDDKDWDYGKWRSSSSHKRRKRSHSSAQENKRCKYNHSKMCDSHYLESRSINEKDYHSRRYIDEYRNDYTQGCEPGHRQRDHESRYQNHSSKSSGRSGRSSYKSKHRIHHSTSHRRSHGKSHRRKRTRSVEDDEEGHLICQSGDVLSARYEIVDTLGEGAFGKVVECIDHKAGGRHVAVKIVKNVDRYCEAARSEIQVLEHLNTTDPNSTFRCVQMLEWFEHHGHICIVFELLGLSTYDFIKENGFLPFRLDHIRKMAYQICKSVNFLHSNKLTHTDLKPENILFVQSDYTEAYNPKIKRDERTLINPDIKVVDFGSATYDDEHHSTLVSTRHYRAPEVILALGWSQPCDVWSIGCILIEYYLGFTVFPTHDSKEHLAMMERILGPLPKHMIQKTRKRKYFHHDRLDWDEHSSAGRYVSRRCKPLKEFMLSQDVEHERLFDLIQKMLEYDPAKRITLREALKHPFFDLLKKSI
For the compound `CCCC(=O)Nc1nc(-c2ccc3c(c2)OCCO3)cs1`, the result was inactive.
The same measure, in the same setting: next, `N#Cc1c(C(F)(F)F)cc(-c2cccc(Cl)c2)[nH]c1=O`: “inactive”; `COCCNC(=O)c1ccc2c(c1)nc(C)n2-c1cccc(F)c1`: “inactive”; `Fc1cccc(Nc2nc(-c3ccncc3)nc3ccccc23)c1`: “inactive”.
The same measure, in the same setting: the same measure for `Clc1cc(Cl)cc(CNc2cc(-c3ccc4c(c3)OCO4)ncn2)c1`: “inactive”; for `O=C(NCc1ccco1)c1sc2ccccc2c1Cl`: “inactive”; for `Cc1ccnc(NC(=O)c2cccc(S(=O)(=O)N3CCN(c4ccccc4)CC3)c2)c1`: “inactive”.
Regarding `CC(=O)Nc1cccc(NC(=O)c2cc3ccccc3o2)c1`, the result was inactive.
The same measure, in the same setting: the same measure for `Clc1ccc(CNc2nccc(-c3ccc4cn[nH]c4c3)n2)cc1Cl`: “inactive”; for `Clc1ccccc1-c1ccc2ncnc(NCc3ccc4c(c3)OCO4)c2c1`: “inactive”.
The same measure, in the same setting: next, `COc1cccc(-c2sc3ccccc3c2-c2ccc(OCCN3CCCC3)cc2)c1`: “inactive”.
For the compound `COc1cccc(Nc2nc(NCCO)c3ccccc3n2)c1`, the activity change, negative = inhibition is -8.29% [at 1.35 µM].
Turning to `Cc1c(-c2ccnc(NCc3ccc(Cl)cc3)n2)sc(=O)n1C`, the outcome was inactive.
As to `COc1ccc2c(Cl)c(C(=O)NCc3ccco3)sc2c1`, the result was inactive.
Still for that read-out and setting: the same measure for `Cc1noc(NS(=O)(=O)c2ccc(NC(=O)c3oc4ccc(F)cc4c3C)cc2)c1C`: “inactive”; for `Clc1ccc(CNc2cc(-c3ccc4c(c3)OCO4)ncn2)cc1`: “inactive”.
On to `N#CCSc1nc(Nc2ccc3c(c2)OCO3)c2ccccc2n1`, for which the result was inactive.
